Assay [1] can be described thus: HepG2 liver cancer cell viability effects, profiling panel, resazurin fluorescence, 24 h, PK04 Diversity Set (AID 1172). Also: test concentration not given here. The conditions noted are these: higher = more signal. (Alamar Blue is a resazurin reagent that responds to reducing activity.)
Assay [2] can be described thus: basal S. cerevisiae growth modulation, no modifier, primary screen, OD600, strain BY4716, 24 h, basal condition (AID 1173). The conditions noted are these: OD600, 24 h, higher = more signal, called active from +8 up or from −8 down.
Assay [3] is described as follows: MM1S myeloma cell viability, profiling panel, resazurin fluorescence, basal, 24 h, PK04 Diversity Set (AID 1174).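 Also: MM1S multiple myeloma cell line; test concentration not given here.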 The conditions noted are these: higher = more signal, called active from +8 up or from −8 down.
Assay [4] concerns the target Dihydroorotate dehydrogenase (quinone), mitochondrial (Plasmodium falciparum (isolate 3D7)) (UniProt Q08210). Kind of assay: PfDHODH enzyme inhibitors, primary screen, biochemical, C-terminal His tag, absorbance 600 nm (AID 1175).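 Also: recombinant parasite enzyme with a five histidine tag at its C terminus; test concentration not given here.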 The conditions noted are these: DCIP absorbance 600 nm, higher = more signal, called active from +8 up or from −8 down.
Assay [5] is described as follows: P. aeruginosa biofilm formation inhibitors, primary screen, strain PAO1, LB-PBS medium, absorbance 600 nm (AID 1176). Also: test concentration not given here. The conditions noted are these: P. aeruginosa PAO1 growth/biofilm, A600, 12 h; higher = more signal.
Assay [6] in a line: S. cerevisiae RM11-1a growth modifiers, primary screen, strain RM11-1a, OD600, basal, 24 h (AID 1177).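 Also: cultures grown under basal conditions with no added stressor; test concentration not given here.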 The conditions noted are these: OD600, 24 h, higher = more signal, called active from +8 up or from −8 down.
The nature of assay [7]: E. coli acrAB mutant growth effects, primary screen, E. coli filamentation inducers, strain DRC39, OD650, 24 h (AID 1178).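 Also: growth measured as culture turbidity by optical density at 650 nm; test concentration not given here.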 The conditions noted are these: higher = more signal, called active from +8 up or from −8 down.
Assay [8] in a line: E. coli acrAB mutant growth effects, primary screen, E. coli filamentation inducers, strain DRC39, OD650, 48 h (AID 1179).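 Also: screen aims at cell division blockers that make cells filament.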 The conditions noted are these: E. coli DRC39 delta-acrAB growth, higher = more signal, called active from +8 up or from −8 down.
A short description of assay [9]: RPMI8226 myeloma cell viability, profiling panel, resazurin fluorescence, basal, 24 h, PK04 Diversity Set (AID 1180).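 Also: RPMI8826 multiple myeloma cell line at 5000 cells per well; test concentration not given here.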 The conditions noted are these: higher = more signal.
Assay [10] has as its target E3 ubiquitin-protein ligase XIAP (Homo sapiens) (UniProt P98170). Kind of assay: XIAP binders, primary screen, biophysical, small-molecule microarray, fluorescence 635 nm (AID 1181).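 Also: score merges 667 nm emission and signal to noise over triplicate slides.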 The conditions noted are these: small-molecule microarray binding, higher = more signal.

Each structure is given as a SMILES string. The source made the active and inactive calls. Unless noted, no rule for the calls is given here.

E3 ubiquitin-protein ligase XIAP (Homo sapiens), sequence (P98170 whole entry, looked up): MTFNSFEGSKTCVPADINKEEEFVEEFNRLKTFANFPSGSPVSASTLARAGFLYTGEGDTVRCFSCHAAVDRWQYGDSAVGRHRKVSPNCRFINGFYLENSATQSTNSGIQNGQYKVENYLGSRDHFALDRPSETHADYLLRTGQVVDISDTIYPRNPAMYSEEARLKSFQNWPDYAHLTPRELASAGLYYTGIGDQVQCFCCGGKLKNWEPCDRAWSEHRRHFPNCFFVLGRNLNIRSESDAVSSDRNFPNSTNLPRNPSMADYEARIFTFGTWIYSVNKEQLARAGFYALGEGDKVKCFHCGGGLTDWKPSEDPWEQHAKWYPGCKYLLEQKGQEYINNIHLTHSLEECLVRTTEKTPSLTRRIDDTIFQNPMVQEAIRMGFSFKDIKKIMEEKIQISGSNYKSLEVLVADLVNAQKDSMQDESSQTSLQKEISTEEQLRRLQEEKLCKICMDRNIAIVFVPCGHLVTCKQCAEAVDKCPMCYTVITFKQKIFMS
Dihydroorotate dehydrogenase (quinone), mitochondrial (Plasmodium falciparum (isolate 3D7)), sequence (Q08210 whole entry, looked up): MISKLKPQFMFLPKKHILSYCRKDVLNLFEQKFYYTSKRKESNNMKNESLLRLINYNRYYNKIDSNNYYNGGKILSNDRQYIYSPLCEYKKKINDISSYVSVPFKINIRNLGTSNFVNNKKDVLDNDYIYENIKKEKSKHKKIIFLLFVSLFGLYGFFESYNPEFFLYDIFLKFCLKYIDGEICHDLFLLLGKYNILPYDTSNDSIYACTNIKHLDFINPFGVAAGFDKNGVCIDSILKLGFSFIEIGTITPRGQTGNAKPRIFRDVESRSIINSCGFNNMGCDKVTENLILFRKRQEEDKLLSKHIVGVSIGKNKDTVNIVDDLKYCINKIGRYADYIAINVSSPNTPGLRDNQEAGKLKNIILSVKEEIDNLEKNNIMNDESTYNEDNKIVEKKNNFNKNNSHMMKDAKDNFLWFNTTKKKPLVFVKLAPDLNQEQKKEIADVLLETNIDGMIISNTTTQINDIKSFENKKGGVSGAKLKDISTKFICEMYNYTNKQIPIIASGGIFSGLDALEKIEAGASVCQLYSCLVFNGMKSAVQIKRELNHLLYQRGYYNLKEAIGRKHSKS

Consider `C=C(CCCC)/C(=C/C[C@H](OC(C)=O)c1ccccc1OCCO)c1cnc2ccccc2c1`, for which the z-score was -0.671 in assay [1]; -0.468 (inactive) in [2]; -1.37 (inactive) in assay [3]; 0.26 (inactive) in assay [5]; 1.15 (inactive) in assay [6]; -0.709 (inactive) in assay [7]. The values for the z-score in [8] and in [9] were -0.742 (inactive) and -0.905, respectively. In addition, the values for the composite z-score in assay [4] and in assay [10] were -5.76 (inactive) and -0.13, respectively.
On to `[N-]=[N+]=Nc1ccccc1[C@H]1OC(c2ccc(OCCCO)cc2)=N[C@@]1(CCS(=O)(=O)c1ccccc1)C(=O)NCc1ccccc1`, for which the z-score is 0.614 in [1]; -0.008 (inactive) in [2]; -0.548 (inactive) in assay [3]; 0.441 (inactive) in [5]; -0.22 (inactive) in assay [6]; -0.0211 (inactive) in assay [7]. Further, the z-score in [8] is -0.77 (inactive); in assay [9], -0.129. The composite z-score in assay [4] was 0.44 (inactive); in [10] it was 0.0623.
With `COc1ccc([C@H]2OC[C@@H]3CCC(=O)N32)cc1`, the z-score in assay [1] was 0.219; in assay [2] it was 0.242 (inactive); in [3], 0.526 (inactive); in assay [5], -0.133 (inactive); in assay [6], 0.189 (inactive); in assay [7], 0.905 (inactive). Further, the z-score in [8] was 0.593 (inactive); in [9], 0.131. Further, the composite z-score in assay [4] was -0.0915 (inactive); in assay [10] it was -0.199.
As for `COC(=O)c1c2oc(c1C(=O)OC)C(=O)N[C@@H](C(C)C)Cn1cc(nn1)C1(CCCCC1)NC(=O)N[C@H](CO)CC2`, the z-score is 1.61 in [1]; -1.04 (inactive) in [2]; 1.31 (inactive) in [3]; 0.985 (inactive) in assay [5]; -0.719 (inactive) in assay [6]; 0.925 (inactive) in assay [7]. In addition, the z-score is 1.11 (inactive) in assay [8] and 1.07 in assay [9]. Moreover, the composite z-score in assay [4] is 0.0825 (inactive); in assay [10], 0.098.
As to `CC(C)[Si](C#CCCCC#N)(O[C@H](c1ccccc1)c1cn(Cc2cccc(Cl)c2)nn1)C(C)C`, the z-score in assay [1] was 0.36; in [2], -0.718 (inactive); in assay [3], 0.109 (inactive); in assay [5] it was 1.25 (inactive); in [6], -0.358 (inactive); in [7] it was -0.0251 (inactive). Moreover, the z-score was -0.203 (inactive) in assay [8] and -0.701 in [9]. Besides, the composite z-score was 0.369 (inactive) in assay [4] and 0.149 in assay [10].
Take `CC(C)=CCCC(C)=CC(O)C1C=CC2C(=O)N(c3ccccc3)C(=O)C2N1Nc1ccc(C(C)C)cc1` (stereo not given): the z-score in [1] was -0.307; in assay [2], 0.125 (inactive); in [3], -0.862 (inactive); in [5], 0.0616 (inactive); in [6], 1.47 (inactive); in assay [7], -0.427 (inactive). Moreover, the z-score in assay [8] was -0.306 (inactive); in [9] it was -0.463. Moreover, the composite z-score in [4] is 0.484 (inactive); in assay [10] it was -0.0382.
Regarding `CC(=CC1CCCCC1)[C@@H](NC(=O)c1cccnc1)c1ccc(-c2ccccc2)cc1`, the z-score is 0.41 in assay [1]; 2.33 (inactive) in assay [2]; 0.382 (inactive) in assay [3]; 1.93 (inactive) in [5]; 2.69 (inactive) in [6]; -0.906 (inactive) in assay [7]. The z-score in assay [8] was -0.871 (inactive); in assay [9], -1.22. Also, the composite z-score in assay [4] was -0.22 (inactive); in assay [10], -0.0095.
Consider `CCCC[C@@H]1C[C@H]1[C@@H](NC(=O)c1cccnc1)c1ccc(Cl)cc1`, for which the z-score in assay [1] is 0.562; in assay [2], -6.77 (inactive); in assay [3], -0.731 (inactive); in assay [5], -0.0019 (inactive); in assay [6] it was -2.78 (inactive); in assay [7], 0.014 (inactive). The z-score was -0.0491 (inactive) in assay [8] and -0.663 in assay [9]. Moreover, the composite z-score was 0.303 (inactive) in assay [4] and -0.0948 in assay [10].
As for `[N-]=[N+]=Nc1ccccc1C[C@@]1(C(=O)N2CCCCC2)N=C(c2ccc(OCCCO)cc2)O[C@@H]1c1ccccc1N=[N+]=[N-]`, the z-score in assay [1] was -0.45; in [2], -0.893 (inactive); in [3] it was -2.09 (inactive); in [5], 0.578 (inactive); in assay [6], 1.48 (inactive); in assay [7] it was 0.472 (inactive). Further, the results for the z-score in assay [8] and in [9] were 0.208 (inactive) and -3.1, respectively. Besides, the composite z-score was -0.0853 (inactive) in assay [4] and -0.0102 in [10].
In the case of `Cc1ccc(S[C@]2(C(=O)O)CC(=O)N(C(C)C)[C@@H]2c2ccc(CO)cc2)cc1`, the z-score in [1] was 0.0469; in [2] it was -1.45 (inactive); in assay [3], 0.359 (inactive); in assay [5], 1.02 (inactive); in assay [6], -1.33 (inactive); in [7] it was 1.44 (inactive). Besides, the figures for the z-score in assay [8] and in assay [9] were 1.93 (inactive) and 0.376, respectively. The composite z-score in [4] was -0.896 (inactive); in [10], -0.0962.
Turning to `[N-]=[N+]=Nc1ccccc1C[C@]1(C(=O)N2CCCCC2)COC(c2ccc(OCCCO)cc2)=N1`, the z-score in assay [1] is 0.508; in assay [2], -1.44 (inactive); in assay [3] it was -0.823 (inactive); in assay [5], -0.248 (inactive); in assay [6], 0.266 (inactive); in [7], 1.18 (inactive). The z-score was 0.344 (inactive) in assay [8] and 0.552 in [9]. The figures for the composite z-score in assay [4] and in assay [10] were 1.78 (inactive) and 0.054, respectively.
For `COCCOC(=O)N1C(=O)[C@@]2(c3ccccc31)[C@H](C(=O)N1CCc3cc(OC)c(OC)cc3C1)[C@H]1C(=O)O[C@H](c3ccccc3)[C@H](c3ccccc3)N1[C@@H]2c1ccc(O)cc1`, the z-score is 0.349 in assay [1]; 0.296 (inactive) in assay [2]; 0.173 (inactive) in assay [3]; 2.16 (inactive) in assay [5]; 1.13 (inactive) in [6]; -0.157 (inactive) in assay [7]. Further, the z-score in [8] is 0.549 (inactive); in [9], -0.111. The composite z-score was -0.974 (inactive) in [4] and 0.116 in assay [10].

The values are drawn from PubChem BioAssay.
